High-throughput results as filed in PubChem.
D2 ag-1 = D2 dopamine receptor (human) agonism; P14416; HEK293 T-REx D2 cells, calcium flux agonist mode; activation, % at 2 µM; actives 0.53% (n = 340,000); AID 485358;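 active means activation over 3 SD above normal in the single-dose calcium agonist read, cut at about 30% in these data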
Target sequence (P14416 whole entry, looked up): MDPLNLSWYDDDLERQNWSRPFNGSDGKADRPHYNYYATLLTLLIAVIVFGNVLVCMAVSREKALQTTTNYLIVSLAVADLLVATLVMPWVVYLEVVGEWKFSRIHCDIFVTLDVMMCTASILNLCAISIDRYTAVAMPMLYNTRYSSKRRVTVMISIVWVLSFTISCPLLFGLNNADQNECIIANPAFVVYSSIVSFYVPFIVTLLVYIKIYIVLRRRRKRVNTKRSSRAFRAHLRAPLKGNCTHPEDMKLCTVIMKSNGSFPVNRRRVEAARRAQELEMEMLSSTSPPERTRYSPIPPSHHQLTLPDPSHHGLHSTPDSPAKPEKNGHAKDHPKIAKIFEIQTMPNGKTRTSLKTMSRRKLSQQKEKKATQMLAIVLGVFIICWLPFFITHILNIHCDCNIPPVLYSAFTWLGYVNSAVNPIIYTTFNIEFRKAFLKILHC
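Tetracycline-induced HEK293 T-REx cells with force-coupled D2 receptor, plated overnight at 30 C, loaded with no-wash calcium dye. After a 10 s baseline, compound was pin-added and calcium flux read kinetically for 180 s; calcium rises flagged agonists.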
D2 PAM-1 = positive allosteric modulators of human D2 dopamine receptor. potentiation, % at 10 µM. AID 485347. HEK293 T-REx D2, calcium flux, EC20 dopamine potentiation. actives 0.34% (n = 340,000);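 active means potentiation over 3 SD above the plate norm, cut at about 30% in these data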
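Tetracycline-induced Hek293 Trex D2 cells, force-coupled to calcium, loaded with no-wash calcium dye. Compound added with 180 s kinetic read for agonism, then EC20 dopamine and a further 180 s read for potentiation.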
D2 ag-2 = agonists of human D2 dopamine receptor (beta-arrestin) | actives 0.084% (n = 360,000) | activation, % (test concentration not listed) | AID 624465 | DiscoveRx PathHunter D2 beta-arrestin, luminescence, 90 min; 100% = 57 uM dopamine signal | P14416; in the data active means activation above about 40%; inconclusive means between about 15% and that limit
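DiscoveRx PathHunter D2 beta-arrestin cells (2,100/well) attached overnight, then compound-stimulated 90 min at 37 C in HBSS/10 mM HEPES/0.1% Tween-20 buffer; beta-galactosidase complementation read by luminescence after 1 h at ambient temperature. Dopamine 57 uM final (EC100) as control.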
D2 antag = antagonizes the human D2 dopamine receptor | actives 2% (n = 340,000) | HEK293 TREx D2 cells, calcium flux, dopamine EC80 | P14416 | inhibition, % at 10 µM; in the data active means inhibition above about 30%; inactive means below that, where a call was filed
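Cells plated overnight at 30 C with tetracycline; no-wash calcium dye, 30–90 min RT; 10 s baseline; compound pinned; 180 s read; EC80 dopamine added; another 180 s read.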
D2 PAM-2 = positive allosteric modulators of human D2 dopamine receptor; P14416; DiscoveRx D2 beta-arrestin cells, luminescence, 90 min; 100% = 57 uM dopamine signal; potentiation, % (concentration not given with the values); actives 0.23% (n = 360,000); in the data active means potentiation above about 50%; inconclusive means mostly about 30% to 49%
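D2 cells co-treated with compound plus 50 nM dopamine (EC20) for 90 min at 37 deg C to detect potentiation. Beta-arrestin recruitment was read as enzyme-fragment luminescence after 1 h at ambient temperature. Full response was set by 57 uM dopamine.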
D3 arrestin ag = activates human D3 dopamine receptor beta-arrestin recruitment; Potency, µM (top dose mostly 76.9 µM), usual class: activators; DiscoveRx D3 beta-arrestin cells, luminescence, 90 min; actives 4% (n = 2,300); shares compounds with D2 ag-1; further: nearly all actives have a fitted effect of over 70% in size
D2 ag-3 = D2 receptor agonism, beta-arrestin counterscreen; actives 5.9% (n = 2,300); Potency, µM (series often up to 76.9 µM), usual class: activators; DiscoveRx PathHunter D2 beta-arrestin, luminescence, 90 min; response scale: percent relative to full dopamine signal; shares compounds with D2 ag-1; AID 720507; further: nearly all actives have a fitted effect of over 70% in size
Of the large screens only hits and unclear results are named; the others gave an inactive call (follow-up assays come after a bar, where shown). The list is not random: actives were taken first. Their share in the collection is about 2.4%. Unless noted, the call rests on the fitted dose curve; in most records, active means well fitted activation curve with a large enough effect; inconclusive means small, poorly fitted or top-dose-only effect; inactive means flat fitted curve, though single readings scatter.

CCN(CC)CCCC(C)Nc1c2ccc(Cl)cc2nc2ccc(OC)cc12 (stereo unspecified)	none (no result: D2 ag-2, D2 PAM-2)
Cc1ccc(CCNC(=O)Cn2ncc3c(=O)oc4ccccc4c32)cc1	none (no result: D2 PAM-1, D2 ag-2, D2 antag, D2 PAM-2)
O=C(N/N=C/c1cccnc1)c1cc(-c2ccccc2Cl)nc2ccccc12	none
COc1ccc(-c2ccc(SCC(=O)N3CCCC3)nn2)cc1OC	none | D3 arrestin ag inactive | D2 ag-3 inactive
CCOC(=O)CCc1c(C(=O)OCC)[nH]c(CC)c1C(=O)OCc1ccccc1	none | D3 arrestin ag inactive | D2 ag-3 inactive
Cc1cc(C)n(C(=O)CNc2cccc(Cl)c2C)n1	none
COc1ccc(-n2c(Cc3cccn3C)nnc2SCC(=O)N2CCCC2)cc1	D2 ag-1 59.2 | D3 arrestin ag inactive | D2 ag-3 inactive
NC(=O)c1nn(CC(=O)Nc2cccc(S(=O)(=O)N3CCCCCC3)c2)c(=O)c2ccccc12	none
COc1ccc2c(Sc3ccc(Cl)cc3)c(C(=O)N3CCCCC3)[nH]c2c1	none (no result: D2 ag-2, D2 antag, D2 PAM-2)
COc1cc2c(C(=O)NCCCN3CCN(c4cccc(Cl)c4)CC3)cn(C)c(=O)c2cc1OC	none
O=C(NCc1ccccn1)c1cccc(S(=O)(=O)Nc2ccc(F)cc2)c1	none
CCOC(=O)N1CCC(Nc2c(NCCN3CCN(c4ccccc4F)CC3)c(=O)c2=O)CC1	D2 ag-1 42.8 | D3 arrestin ag inconclusive | D2 ag-3 inactive
CCc1ccc(N=C2NC(=O)CC(C(=O)Nc3ccc(OC)cc3)S2)cc1 (stereo unspecified)	none (no result: D2 ag-2, D2 antag, D2 PAM-2)
COc1cccc(N2CCN(C(=O)c3cnc4c(-c5ccc(F)cc5)c(C)nn4c3C)CC2)c1	none (no result: D2 ag-2, D2 antag, D2 PAM-2)
CC1CCN(CCOCCOc2ccccc2Br)CC1	none
Cc1ccc(S(=O)(=O)N(C)C)cc1NC(=O)C1CCN(C(=O)Nc2ccccc2)CC1	D2 antag 73 | D3 arrestin ag inactive | D2 ag-3 inactive
Cc1cc(OCC(O)CN2CCN(c3ccccn3)CC2)cc(C)c1Cl (stereo unspecified)	D2 ag-1 46, D2 ag-2 inconclusive, D2 antag 43 | D3 arrestin ag 6.3µM | D2 ag-3 inconclusive
Cc1c(-n2cc(C(=O)c3cc(F)ccc3O)cc(C#N)c2=O)c(=O)n(-c2ccccc2)n1C	none (no result: D2 PAM-1)
Cc1c(Cl)cccc1NC(=O)Nc1nnc(N(C)C2CCCCC2)s1	none (no result: D2 ag-2, D2 antag, D2 PAM-2)
CCOc1ccc(-n2nc3ccc(NC(=O)c4ccc(-c5cccc(Cl)c5)o4)cc3n2)cc1	none (no result: D2 ag-2, D2 antag, D2 PAM-2)
CC1CCN(CCCCOc2ccc(Br)cc2)CC1	none
CCCS(=O)(=O)N1CCCC(C(=O)NCCCN2CCN(c3cccc(Cl)c3)CC2)C1 (stereo unspecified)	D2 ag-1 47.6, D2 antag 51.2 | D3 arrestin ag inconclusive | D2 ag-3 inactive
CN(CC(=O)NCCc1ccccc1)S(=O)(=O)c1cccs1	none
CC(CNC(=O)c1cnn(-c2ccc(F)cc2)c1-n1cccc1)c1ccccc1 (stereo unspecified)	none (no result: D2 ag-2, D2 antag, D2 PAM-2)
CC(Nc1n[nH]c(=O)[nH]c1=O)C(=O)N/N=C/c1ccccc1 (stereo unspecified)	none | D3 arrestin ag inactive | D2 ag-3 inactive
COc1ccc(OCCCC(=O)NNC(=O)CCN2CCN(c3ccccc3)CC2)cc1	D2 ag-1 83, D2 antag 71 | D3 arrestin ag inactive | D2 ag-3 inactive
c1ccc(Cc2ccc(OCCN3CCOCC3)cc2)cc1	none
COC(=O)c1[nH]c2ccccc2c1NC(=O)C(C)N1CCN(C(=O)c2ccco2)CC1 (stereo unspecified)	D2 ag-1 47, D2 ag-2 inconclusive | D3 arrestin ag inconclusive | D2 ag-3 inactive
Cc1cccc(NC(=O)c2ccc(Cn3nc(N4CCN(c5ccccc5)CC4)ccc3=O)o2)c1C	none (no result: D2 ag-2, D2 antag, D2 PAM-2)
O=C(NCCc1ccc(F)cc1)C(=O)NCC(c1ccc2c(c1)OCO2)N1CCOCC1 (stereo unspecified)	none (no result: D2 ag-2, D2 antag, D2 PAM-2)
COc1ccc(S(N)(=O)=O)cc1C(=O)NCCCN1CCN(c2cccc(Cl)c2)CC1	D2 ag-1 55.6, D2 antag 49.6 | D3 arrestin ag inactive | D2 ag-3 inactive
C[C@@H]1O[C@@H](O[C@H]2[C@H](O)[C@@H](O)[C@H](Oc3c(-c4ccc(O)c(O)c4)oc4cc(O)cc(O)c4c3=O)O[C@@H]2CO)[C@H](O)[C@H](O)[C@H]1O	none | D3 arrestin ag inactive | D2 ag-3 inactive
CN1CCCN(CC(O)COCc2cccs2)CC1 (stereo unspecified)	none
CCOc1ccc(S(=O)(=O)N2CCCCC2)c(C)c1C	none | D3 arrestin ag inactive | D2 ag-3 inactive
Cc1cc(C)cc(OC2CCCCC2NS(=O)(=O)c2ccccc2)c1 (stereo unspecified)	D2 antag 36 | D3 arrestin ag inactive | D2 ag-3 inactive
Cc1cc(NC(=O)CSCC(=O)Nc2cc(C(F)(F)F)ccc2N2CCCC2)no1	none
COc1ccccc1C(=O)Nc1ccnn1C1CCN(CCCc2ccccc2)CC1	D2 antag 32.8 | D3 arrestin ag inactive | D2 ag-3 inactive
Cc1ccc(NC(=O)c2c(C)oc3ccc(O)c(CN4CCCCCC4)c23)cc1	none (no result: D2 ag-2, D2 antag, D2 PAM-2)
COCCn1c(=O)[nH]c2cc(C(=O)NCCN3CCN(c4cccc(Cl)c4)CC3)ccc2c1=O	D2 ag-1 59.3, D2 antag 87.3 | D3 arrestin ag inactive | D2 ag-3 inconclusive
COC(=O)c1cc(S(=O)(=O)NCCN2CCN(c3ccccc3F)CC2)c[nH]1	D2 antag 73 | D3 arrestin ag inactive | D2 ag-3 inactive
O=C(c1ccco1)N1CCN(Cc2csc(-c3ccccc3Cl)n2)CC1	D2 ag-1 41.1 | D3 arrestin ag inactive | D2 ag-3 inactive
CC1(C)Cc2cccc(OCC(O)CN3CCN(c4ccccn4)CC3)c2O1 (stereo unspecified)	D2 ag-1 72, D2 ag-2 inconclusive, D2 antag 60 | D3 arrestin ag inconclusive | D2 ag-3 inconclusive
Cc1cccc(C(=O)NCCCNC(=O)c2cccc(C)c2)c1	none
Cn1cc(C(F)(F)F)nc1-c1ccc(OCC(O)CNCCOc2ccc(O)c(C(N)=O)c2)cc1 (stereo unspecified)	D2 ag-1 89.7, D2 ag-2 inconclusive, D2 antag 71.8 | D3 arrestin ag inconclusive | D2 ag-3 inconclusive
Cc1cc(C)nc(N2CCC(C(=O)NCc3cccs3)CC2)n1	D2 ag-1 31.4 | D3 arrestin ag inactive | D2 ag-3 inactive
O=C(O)c1ccccc1SC1CC(=O)N(c2cccc3ccccc23)C1=O (stereo unspecified)	D2 ag-1 40.7 | D3 arrestin ag inactive | D2 ag-3 inactive
O=C(Nc1ccccc1SC(=O)c1ccccc1)c1ccccc1	none (no result: D2 ag-1, D2 PAM-1, D2 antag)
